Data: ChEMBL document CHEMBL4513216, “Probing the Open Global Health Chemical Diversity Library for Multistage-Active Starting Points for Next-Generation Antimalarials” (ACS Infect Dis, 2020)
Screen size: about 69,000 compounds; about 8,600 (12%) showed an effect of 50% or more. The entries come from a sample that favours strong results as a whole.

The compounds below were run on Plasmodium berghei (assay: Screen against P. berghei liver stage (PbLuc), transformed with Luciferase, at 10uM). Conditions: tested at 10 uM.
Type: functional, HepG2
Work on O=C(c1ccc2c(c1)[nH]c(=O)n2C1CCC(O)CC1)N1CCOCC1 (stereo not drawn) yielded an INHIBITION of 48%. COCCN1C[C@@H]2CN(Cc3cccc(C)n3)C[C@@H]2C1=O was tested, and the INHIBITION was 14.1%. For O=C(c1c[nH]c(=O)[nH]c1=O)N1CCCC(c2nccn2CC2CCC2)C1 (stereo not drawn), the INHIBITION was 22%. Cc1ccc2c(n1)N(CCn1cccn1)CCN(CC1CC1)C2 gave an INHIBITION of -6.3%. O=C1COC2(CCN(Cc3ccoc3)CC2)CN1 showed an INHIBITION of -0.813%. With Cc1ccc(CN2CCOC3(CCN(C(=O)C4CC=CC4)CC3)C2)cc1 the INHIBITION was 55.6%. For COc1ccc2c(c1)OCC(Cc1ccc(N)nc1C)C2 (stereo not drawn), the INHIBITION was 76.3%. Compound COC(=O)C(C)(C)NC(=O)C1CC(=O)N(C2CC2)C1 (stereo not drawn) has an INHIBITION of 84.1%. With COc1ccc(CNC(=O)N2CCOCC2C2CC2)cc1C (stereo not drawn) the INHIBITION was 66.7%. With CC(C)c1noc(CN(C)C(c2ccc(F)cc2)c2cccnc2)n1 (stereo not drawn) the INHIBITION was 38.6%. Compound Cn1ncc(N2CCC(CNC3Cc4ccccc4C3)C2)cc1=O (stereo not drawn) has an INHIBITION of 58.7%. O=C(NCCC1CN(C2CCCC2)CCO1)c1cc(=O)[nH]c(=O)[nH]1 (stereo not drawn) gave an INHIBITION of 51.5%. Compound CCn1cc(CN2CCC3(CC2)c2ccccc2CC3O)cn1 (stereo not drawn) has an INHIBITION of 2.7%. CC(C)CSCCCNC(=O)C1CCOC1 (stereo not drawn) gave an INHIBITION of 33.7%. Cc1ccc(NCc2cn3c(n2)CN(Cc2ccc(C)o2)CC3)nn1 showed an INHIBITION of 29.8%. With NC(=O)CC1CCCN(c2cncc(OCc3ccccc3)n2)C1 (stereo not drawn) the INHIBITION was 27.6%. With CCC[C@@H]1CN(C(=O)c2ccccc2C(C)=O)C[C@H]1N(C)C the INHIBITION was 8.92%. Cc1cncc(C2CCCN2CCO)n1 (stereo not drawn) gave an INHIBITION of 0.696%. For O=S(=O)(CCN1CCc2c(ncn2C2CC2)C1)c1ccccc1, the INHIBITION was -11.4%. Work on CC(=O)CN1CCC2(CC1)c1ccccc1[C@@H](N1CCSCC1)[C@@H]2O yielded an INHIBITION of 22.3%. Cn1cc(C2CC(=O)NC23CCN(Cc2nccs2)CC3)cn1 (stereo not drawn) showed an INHIBITION of -0.371%. COc1ccc(-c2cc3cccn(CC(=O)N4CCOCC4)c-3n2)cc1 showed an INHIBITION of -23.4%. Work on CC(C)NC(=O)Nc1ccc(CNCc2cccc(OC(F)F)c2)cc1 yielded an INHIBITION of 38.6%. Compound c1cnc(N2CCC(c3n[nH]c4ncccc34)C2)nc1 (stereo not drawn) has an INHIBITION of 15.9%. O=C(NCC(=O)N1CCc2ccccc2C1)c1cnccn1 was tested, and the INHIBITION was -112%. Compound OC1CCN(c2ccnc(NCCc3ccccc3Cl)n2)C1 (stereo not drawn) has an INHIBITION of 93.6%. Compound CC(C)Cc1noc(CN(C)c2cc(C(C)C)nc3ccnn23)n1 has an INHIBITION of 23.5%. With O=C(c1ccccn1)N1CCC2(CC1)CN(c1cncnc1)C(=O)CO2 the INHIBITION was 40.4%. Cc1ncc2c(n1)CN(Cc1nc(-c3ccsc3)no1)CC2 gave an INHIBITION of 21%. In the case of CC(=O)N1CC[C@H]2OCC[C@@H](C(=O)Nc3cccnc3C)[C@@H]2C1, the INHIBITION is reported as -1.28%. COc1cc(N2CCC3(C2)CN(c2cccnc2)C(=O)CN3C)ncn1 (stereo not drawn) was tested, and the INHIBITION was 30.3%. For CC(C)NC(=O)CC1COC2(CCN(Cc3ccsc3)CC2)C1 (stereo not drawn), the INHIBITION was 13.7%. CCN1CCc2cc(-c3cncn3CCNC3CCS(=O)(=O)C3)ccc21 (stereo not drawn) was tested, and the INHIBITION was 27.6%. CCCc1nc2c(c(C)c(C)n2CCN(C)C)c(N)c1CC was tested, and the INHIBITION was 43.8%. For CC(=O)NCCc1cc(N2CCN(C(C)=O)CC2)nc(C2CC2)n1, the INHIBITION was 43.8%. CCN(CC)CC(=O)N1CCCC1Cn1cccn1 (stereo not drawn) gave an INHIBITION of 21.5%. Compound CCC(CN1CCCC1)NC(=O)Cc1c(C)[nH]c2cc(C)cc(C)c12 (stereo not drawn) has an INHIBITION of 6.32%. CCc1nc(CCNC(=O)Nc2cc(C(N)=O)ccc2OC)cs1 was tested, and the INHIBITION was -10.8%. COc1cc(C)c(S(=O)(=O)NCc2cccnc2N(C)C)c(C)c1 gave an INHIBITION of 61.7%. With CN(C)C(=O)CN1CCC2(CC1)CC(=O)c1ccc3ccccc3c1O2 the INHIBITION was 41.1%. For CCOc1cncc(N2CCOCC2)n1, the INHIBITION was 35.4%. Work on Cc1noc(C)c1CN1CCCCC1CCc1ccc(O)cc1 (stereo not drawn) yielded an INHIBITION of 12.6%. Work on CC1=Nc2c(c(=O)[nH]n2C(C)C)C(c2ccc3ncccc3c2)S1 (stereo not drawn) yielded an INHIBITION of 80%. With CCO[C@@H]1CO[C@@]2(CCCN(S(=O)(=O)c3ccccc3)C2)C1 the INHIBITION was 64.9%. CCn1nc(C)c(CNC(=O)C2COc3ccccc3C2)c1C (stereo not drawn) was tested, and the INHIBITION was 15.9%. COc1ccc(N(C)C(=O)c2cccc(S(C)(=O)=O)c2)cn1 showed an INHIBITION of 40.7%. Compound O=S(=O)(Cc1ccccc1F)NCCN1CCOCC1 has an INHIBITION of -11.9%. Work on CN(C)C(=O)CN1CCOCC2(C1)CN(c1ncccn1)CCO2 (stereo not drawn) yielded an INHIBITION of 11.6%. Work on FC(F)(F)C1CN(Cc2cnc3c(-c4ccccc4)cnn3c2)CCO1 (stereo not drawn) yielded an INHIBITION of 25.9%. Cc1ccc(N2CCC3(CC2)CCN(C2CCOC2)CC3)nn1 (stereo not drawn) gave an INHIBITION of 8.85%. Compound COc1ccccc1OC1(C(=O)O)CCN(c2nccnc2OC)CC1 has an INHIBITION of 3.03%. Cn1cc(C(=O)N2CCC(c3cc(CCO)n(C)n3)C2)cn1 (stereo not drawn) showed an INHIBITION of 0.696%. Compound Cc1nc2n(n1)CC(NCc1nc(C)c(C)o1)CC2 (stereo not drawn) has an INHIBITION of -67.9%. O=C(Cc1ccccc1Cl)Nc1ccn(CCN2CCOCC2)n1 gave an INHIBITION of 45.8%. CN(C)Cc1cnc2n1CCN(Cc1ccsc1)CC2 showed an INHIBITION of 16.8%. Cc1nn(C)c(C)c1OCC(=O)NCC(O)Cc1ccccc1 (stereo not drawn) was tested, and the INHIBITION was 67.4%. CSCc1cc(F)ccc1CNC(=O)N1CCCC(CO)C1 (stereo not drawn) gave an INHIBITION of 78.3%. CN(C)c1cc(C2CCCN(S(=O)(=O)c3cn(C)cn3)C2)ccn1 (stereo not drawn) gave an INHIBITION of -44.2%.
